The structures appear in SMILES notation. This is part of a sample that, as a whole, favours compounds with a hit. Of some 79,000 tested, about 15% had one in any assay. The source made the active and inactive calls. No stated cut-off is given here; in the data, active means growth inhibition above about 70%; inactive means the rest.

The experiment can be described thus: NCI Yeast Anticancer Drug Screen. Data for the sgs1 mgt1 strain (AID 161).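 Further: 0% = growth of cultures given vehicle only.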 Particulars: S. cerevisiae sgs1 mgt1 strain, at 50.0 µM (retest, dose inferred, filed as 5.0), active compounds read high. Summed up:
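Read-out: growth inhibition vs vehicle controls. Cells: mutant yeast strain deficient in DNA damage repair.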
For the molecule `CCc1ccc(/C(C)=N/NC(N)=S)cc1`, the growth inhibition was 91% (active).
For `CC(C)/C=C1\CCOC1=O` the value was 5% (inactive); for `COc1c(C(=O)/C(=N/Nc2ccccc2)C(C)=O)c(O)c(OC)c2occc12`, 82% (active); for `COc1ccc(CC/C(=N/O)c2ccccc2)cc1`, 94% (active).
Then `CCOC(=O)C1(C#N)C(c2ccccc2)C1(C#N)C#N` (stereo not given), with 34% (inactive).
Then `COc1ccc(OC)c(/C=C/NC=O)c1`, with -2% (inactive); and `CC(=O)Oc1ccc(-c2ccc(Br)cc2)cc1`, with 89% (active); and `COC(=O)/C(C#N)=C/c1cc(OC)c(O)cc1Br`, with 68% (inactive).
For `CCC(C1SC(=S)NC1=O)C1SC(=S)NC1=O` (stereo not given), the growth inhibition was 41% (inactive).
For `CCC(C)c1ccc(O)c(C(C)c2ccccc2)c1` (stereo not given) the value was 97% (active); for `C/C(=N\NC(=S)N1CCN(c2ccccc2)CC1)c1nccs1`, 99% (active).
For `COc1ccc2c(C(=O)c3ccccc3)c3[n+](cc2c1OC)CCc1cc2c(cc1-3)OCO2` the value was 20% (inactive).
As for `Cc1cccc(C[N+](C)(C)CCCO)c1C`, the growth inhibition was 1% (inactive).
For `c1ccc(N=C2SC3=NCCN3C2=Nc2ccccc2)cc1` the value was 86% (active).
As for `Cc1ccc(SCc2ccccc2Cl)nn1`, the growth inhibition is 17% (inactive).
With `CCCc1cc(=O)oc2c3c(c4c(c12)OC(C)(C)CC4)O[C@H](C)[C@H](C)C3=O`, the growth inhibition was 99% (active).
For `CC1(C)COC(c2cccc(C(O)c3ccc(Cl)cc3)c2)=N1` (stereo not given) the value was 99% (active); for `CCOC(=O)c1cc(NC(=O)c2cc(NC(=O)c3cc(NC(=O)c4c(-c5ccccc5)noc4C)cn3C)cn2C)cn1C`, 86% (active); for `O=C(N/N=C/c1ccccc1O)c1ccccc1-n1cccc1`, 81% (active).
Then `O=C1CN(CCN2CCOCC2)CC(=O)N2Cc3ccccc3CN12`, with 41% (inactive); and `CCC[CH2][Sn]([CH2]CCC)([NH]c1ncnc2[nH]cnc12)[NH]c1ncnc2[nH]cnc12`, with 94% (active).
Then `Oc1ccc(Br)cc1C=Nc1c(NC2CCCCC2)oc2ccc(Br)cc12`, with 22% (inactive).
As for `Cc1cc2c(C(C)C)c(O)c(O)c3coc(/c1=c1/c(C)cc4c(C(C)C)c(=O)c(=O)c5coc1c45)c32`, the growth inhibition is 99% (active).
For `O=C1c2ccccc2C(=O)N1/N=C\c1ccccc1[N+](=O)[O-]` the value was 96% (active); for `O[C@H](CNCCS)[C@@H](O)CNCCS`, 27% (inactive); for `C[C@]12CC[C@H](O)CC1=CC[C@@H]1C2CC[C@]2(C)C(=O)N(N)C(=O)CC12` (stereo not given in full), 93% (active).
For `O=C(C(/C=N/C(=S)NCc1ccccc1)=C(/O)c1ccccc1)c1ccccc1` the value was 61% (inactive).
For `C=CC1(c2ccc(-c3ccccc3)cc2)OCCO1` the value was -10% (inactive).
As to `C=C1CC(COc2ccc3c(C)cc(=O)oc3c2)(c2ccccc2)OC1=O` (stereo not given), the growth inhibition is 32% (inactive).
For `CN(C)CCCNc1c2ccccc2nc2ccc([N+](=O)[O-])cc12` the value was 80% (active); for `CN1CCC(OC(=O)c2ccc3ncccc3c2)CC1`, 13% (inactive); for `COc1ccc(/C=C2/C(=O)N(C(=O)c3ccccc3O)N=C2C)cc1OC`, 61% (inactive).
For `CC1([N+](=O)[O-])C(=O)C2(N3CCOCC3)CCCC2C1c1ccccc1` (stereo not given) the value was 90% (active); for `COc1ccc(C2=C(Cl)C(=O)N(c3ccc(C)cc3)C(=O)C2(Cl)Cl)cc1`, 83% (active); for `COc1ccnc(-c2cc(OC)cc(/C(N)=N/O)n2)c1`, 63% (inactive).
For `Nc1ccccc1CCc1ccccc1` the value was 85% (active); for `COC(=O)c1ccc(OCCC(=O)CCl)cc1`, 55% (inactive).
For the molecule `CCCCCCCCCCCCS(=O)(=O)CC(Br)C(=O)c1ccco1` (stereo not given), the growth inhibition is 96% (active).
For `FC(F)(F)C(F)(F)C1(F)C(F)(F)C(F)(F)C(F)(F)C(F)(F)C1(F)F` the value was -3% (inactive); for `O=C(O)C(O)C(O)C(O)C(O)CO.[Ag]` (stereo not given), 99% (active).

Values taken from PubChem BioAssay (NCI).
